This is an account of results in ChEMBL document CHEMBL1961873, “Compounds: GSK PKIS; Assays: Nanosyn kinase panel” (2012).

The target in assay [1] is Serine/threonine-protein kinase PAK 6 (Homo sapiens) (UniProt Q9NQU5). The conditions noted are these: at 1 µM.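 Also: values are mean percent inhibition of PAK6 kinase.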
The test system of assay [2] is Tyrosine-protein kinase ABL1 (Homo sapiens), P00519 [E255K]. The conditions noted are these: at 0.1 µM.
For assay [3] the test system is unchanged. The conditions noted are these: at 1 µM.
Assay [4] deals with Tyrosine-protein kinase ABL1 (Homo sapiens), P00519 [H396P]. The conditions noted are these: at 0.1 µM.
Assay [5] shares this test system. The conditions noted are these: at 1 µM.
Assay [6] concerns Tyrosine-protein kinase ABL1 (Homo sapiens), P00519 [M351T]. The conditions noted are these: at 0.1 µM.
For assay [7] the test system is unchanged. The conditions noted are these: at 1 µM.
The subject of assay [8] is Tyrosine-protein kinase ABL1 (Homo sapiens), P00519 [Q252H]. The conditions noted are these: at 0.1 µM.
Assay [9] has the same test system. The conditions noted are these: at 1 µM.
In assay [10] the test system is Tyrosine-protein kinase ABL1 (Homo sapiens), P00519 [T315I]. The conditions noted are these: at 0.1 µM.
The test system is the same in assay [11]. The conditions noted are these: at 1 µM.
Assay [12] relates to Tyrosine-protein kinase ABL1 (Homo sapiens), P00519 [Y253F]. The conditions noted are these: at 0.1 µM.
The test system is the same in assay [13]. The conditions noted are these: at 1 µM.
Assay [14] concerns the target Tyrosine-protein kinase ABL1 (Homo sapiens) (UniProt P00519). The conditions noted are these: at 0.1 µM.
Assay [15] shares this target. The conditions noted are these: at 1 µM.
Assay [16] has as its target ALK tyrosine kinase receptor (Homo sapiens) (UniProt Q9UM73). The conditions noted are these: at 0.1 µM.
For assay [17] the target is unchanged. The conditions noted are these: at 1 µM.
The target in assay [18] is Tyrosine-protein kinase ABL2 (Homo sapiens) (UniProt P42684). The conditions noted are these: at 0.1 µM.
Tyrosine-protein kinase ABL2 (Homo sapiens), sequence (P42684 whole entry): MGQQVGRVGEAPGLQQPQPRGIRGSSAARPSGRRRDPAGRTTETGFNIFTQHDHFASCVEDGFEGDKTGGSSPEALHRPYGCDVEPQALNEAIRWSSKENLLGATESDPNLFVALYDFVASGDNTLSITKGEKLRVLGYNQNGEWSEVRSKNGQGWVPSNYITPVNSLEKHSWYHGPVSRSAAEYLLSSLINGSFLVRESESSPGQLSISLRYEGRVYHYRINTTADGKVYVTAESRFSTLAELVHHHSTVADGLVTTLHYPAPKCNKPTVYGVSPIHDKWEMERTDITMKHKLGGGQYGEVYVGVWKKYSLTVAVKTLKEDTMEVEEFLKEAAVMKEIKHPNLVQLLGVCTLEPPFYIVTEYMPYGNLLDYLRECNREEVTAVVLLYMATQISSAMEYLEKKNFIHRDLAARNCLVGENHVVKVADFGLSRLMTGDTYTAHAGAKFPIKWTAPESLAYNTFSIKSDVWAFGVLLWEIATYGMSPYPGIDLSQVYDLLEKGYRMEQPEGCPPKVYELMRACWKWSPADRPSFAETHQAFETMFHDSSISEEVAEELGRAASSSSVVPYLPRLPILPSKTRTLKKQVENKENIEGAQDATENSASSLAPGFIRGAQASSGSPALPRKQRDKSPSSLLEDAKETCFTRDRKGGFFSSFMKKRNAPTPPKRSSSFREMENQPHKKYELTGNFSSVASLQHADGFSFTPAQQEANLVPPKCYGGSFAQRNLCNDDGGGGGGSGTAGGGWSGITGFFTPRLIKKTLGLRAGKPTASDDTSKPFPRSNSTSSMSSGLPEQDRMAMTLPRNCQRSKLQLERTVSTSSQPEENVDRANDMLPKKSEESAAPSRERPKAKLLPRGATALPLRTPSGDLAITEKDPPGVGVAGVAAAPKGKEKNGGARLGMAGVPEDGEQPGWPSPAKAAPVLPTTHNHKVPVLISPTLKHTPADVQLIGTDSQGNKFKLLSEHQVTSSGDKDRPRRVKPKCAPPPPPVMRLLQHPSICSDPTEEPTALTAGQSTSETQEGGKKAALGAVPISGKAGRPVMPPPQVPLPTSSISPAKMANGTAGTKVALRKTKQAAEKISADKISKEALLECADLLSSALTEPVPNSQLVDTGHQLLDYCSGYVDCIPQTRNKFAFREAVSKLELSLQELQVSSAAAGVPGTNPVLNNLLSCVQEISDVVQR
Assay [19] shares this target. The conditions noted are these: at 1 µM.
Assay [20] concerns the target Tyrosine-protein kinase receptor UFO (Homo sapiens) (UniProt P30530). The conditions noted are these: at 0.1 µM.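 Also: values are mean percent inhibition of AXL from the GSK PKIS screen.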

Tyrosine-protein kinase receptor UFO (Homo sapiens), sequence (P30530 whole entry): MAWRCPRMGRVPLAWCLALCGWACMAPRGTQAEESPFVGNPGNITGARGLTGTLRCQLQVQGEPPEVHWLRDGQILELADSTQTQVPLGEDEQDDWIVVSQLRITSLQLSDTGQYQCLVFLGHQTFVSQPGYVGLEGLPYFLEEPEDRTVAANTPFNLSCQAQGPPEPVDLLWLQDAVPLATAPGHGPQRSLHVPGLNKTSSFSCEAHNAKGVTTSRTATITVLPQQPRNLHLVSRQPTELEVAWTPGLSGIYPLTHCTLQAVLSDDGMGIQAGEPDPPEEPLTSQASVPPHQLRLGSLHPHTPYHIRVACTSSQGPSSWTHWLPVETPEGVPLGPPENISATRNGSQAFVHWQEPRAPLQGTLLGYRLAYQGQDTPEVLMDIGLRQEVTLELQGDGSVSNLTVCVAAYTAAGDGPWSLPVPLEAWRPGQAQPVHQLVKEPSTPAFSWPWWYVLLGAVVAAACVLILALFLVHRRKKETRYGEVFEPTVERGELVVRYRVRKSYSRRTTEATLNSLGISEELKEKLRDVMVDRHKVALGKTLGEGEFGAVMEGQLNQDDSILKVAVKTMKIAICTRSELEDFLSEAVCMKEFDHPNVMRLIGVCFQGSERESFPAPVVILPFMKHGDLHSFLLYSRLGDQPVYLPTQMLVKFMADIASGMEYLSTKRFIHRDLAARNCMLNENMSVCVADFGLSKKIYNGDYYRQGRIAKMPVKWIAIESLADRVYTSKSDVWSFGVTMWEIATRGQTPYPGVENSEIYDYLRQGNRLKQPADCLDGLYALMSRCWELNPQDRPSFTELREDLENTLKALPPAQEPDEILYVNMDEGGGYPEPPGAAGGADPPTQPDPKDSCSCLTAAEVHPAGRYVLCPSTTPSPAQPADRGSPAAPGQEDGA
ALK tyrosine kinase receptor (Homo sapiens), sequence (Q9UM73 19-1620 limits assumed): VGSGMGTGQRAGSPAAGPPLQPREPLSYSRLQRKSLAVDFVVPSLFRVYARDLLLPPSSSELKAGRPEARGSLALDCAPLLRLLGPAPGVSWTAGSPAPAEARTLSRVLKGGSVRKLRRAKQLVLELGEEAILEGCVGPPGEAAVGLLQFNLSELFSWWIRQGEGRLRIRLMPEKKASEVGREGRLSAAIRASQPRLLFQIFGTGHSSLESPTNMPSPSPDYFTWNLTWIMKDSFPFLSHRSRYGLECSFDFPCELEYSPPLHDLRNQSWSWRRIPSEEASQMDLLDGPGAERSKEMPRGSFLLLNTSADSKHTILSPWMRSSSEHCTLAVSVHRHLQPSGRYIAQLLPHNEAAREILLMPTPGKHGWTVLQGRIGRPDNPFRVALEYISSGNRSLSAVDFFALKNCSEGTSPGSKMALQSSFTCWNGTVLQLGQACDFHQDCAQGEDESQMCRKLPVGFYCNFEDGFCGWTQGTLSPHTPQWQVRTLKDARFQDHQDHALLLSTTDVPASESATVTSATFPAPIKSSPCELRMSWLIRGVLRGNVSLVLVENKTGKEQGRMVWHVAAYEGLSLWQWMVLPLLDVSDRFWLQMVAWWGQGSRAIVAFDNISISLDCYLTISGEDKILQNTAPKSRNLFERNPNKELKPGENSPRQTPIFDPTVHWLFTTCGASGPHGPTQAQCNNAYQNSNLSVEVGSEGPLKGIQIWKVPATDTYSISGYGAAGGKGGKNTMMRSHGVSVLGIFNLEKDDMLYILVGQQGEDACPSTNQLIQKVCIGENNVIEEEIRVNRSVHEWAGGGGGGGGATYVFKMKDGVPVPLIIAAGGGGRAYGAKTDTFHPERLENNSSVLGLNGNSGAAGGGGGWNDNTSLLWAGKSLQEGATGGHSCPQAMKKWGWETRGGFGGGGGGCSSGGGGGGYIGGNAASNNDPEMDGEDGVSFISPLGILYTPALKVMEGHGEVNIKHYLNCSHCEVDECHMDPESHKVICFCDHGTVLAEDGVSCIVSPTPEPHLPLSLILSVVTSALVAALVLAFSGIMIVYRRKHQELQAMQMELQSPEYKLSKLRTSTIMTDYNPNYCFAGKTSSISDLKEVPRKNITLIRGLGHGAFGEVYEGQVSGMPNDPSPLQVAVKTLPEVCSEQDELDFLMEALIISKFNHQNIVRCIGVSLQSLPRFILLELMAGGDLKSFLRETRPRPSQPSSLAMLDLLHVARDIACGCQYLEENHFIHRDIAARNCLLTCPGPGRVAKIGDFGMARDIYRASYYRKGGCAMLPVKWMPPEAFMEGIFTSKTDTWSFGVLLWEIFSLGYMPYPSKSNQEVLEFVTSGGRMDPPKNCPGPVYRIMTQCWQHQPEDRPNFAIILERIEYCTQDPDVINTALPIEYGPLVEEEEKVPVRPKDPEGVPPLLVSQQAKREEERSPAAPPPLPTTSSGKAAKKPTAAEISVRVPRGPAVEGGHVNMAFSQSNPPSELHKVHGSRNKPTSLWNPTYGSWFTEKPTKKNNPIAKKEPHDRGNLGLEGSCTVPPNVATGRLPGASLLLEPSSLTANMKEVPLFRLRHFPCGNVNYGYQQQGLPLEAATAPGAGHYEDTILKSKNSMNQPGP
Serine/threonine-protein kinase PAK 6 (Homo sapiens), sequence (Q9NQU5 whole entry, looked up): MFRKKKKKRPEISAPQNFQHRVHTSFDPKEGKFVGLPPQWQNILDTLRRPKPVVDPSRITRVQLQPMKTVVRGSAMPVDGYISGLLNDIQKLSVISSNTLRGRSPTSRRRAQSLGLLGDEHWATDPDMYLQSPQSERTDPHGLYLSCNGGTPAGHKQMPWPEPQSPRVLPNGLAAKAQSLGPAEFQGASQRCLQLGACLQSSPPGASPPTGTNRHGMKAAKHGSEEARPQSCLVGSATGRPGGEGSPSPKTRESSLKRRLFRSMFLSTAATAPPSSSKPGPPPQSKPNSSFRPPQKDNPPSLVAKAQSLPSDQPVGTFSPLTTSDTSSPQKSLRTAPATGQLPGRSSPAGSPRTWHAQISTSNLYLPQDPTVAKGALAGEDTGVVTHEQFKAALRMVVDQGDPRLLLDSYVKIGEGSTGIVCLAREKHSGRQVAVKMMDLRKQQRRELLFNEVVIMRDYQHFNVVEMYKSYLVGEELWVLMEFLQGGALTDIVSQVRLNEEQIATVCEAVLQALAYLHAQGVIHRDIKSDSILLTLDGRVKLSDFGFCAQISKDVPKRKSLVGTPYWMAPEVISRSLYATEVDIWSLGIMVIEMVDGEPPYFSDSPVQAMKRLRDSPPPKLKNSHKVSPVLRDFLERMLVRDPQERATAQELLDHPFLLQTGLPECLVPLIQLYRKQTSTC

The inhibition is the drop in the measured response relative to a control, in per cent. On to `Cc1cccc2c1NC(=O)/C2=N\Nc1ccc(S(N)(=O)=O)cc1`, for which the inhibition in assay [1] stood at 7.35%; in assay [2], 1.51%; in assay [3], 6.03%; in assay [4] it was 6.45%; in assay [5], 7.83%; in [6] it was 0.61%. Further, the inhibition in assay [7] turned out to be 7.81%; in [8], 2.71%; in assay [9] it was 7.61%; in assay [10] it was 2.54%; in [11] it was 0.76%; in assay [12] it was 4.21%. Further, the inhibition in assay [13] turned out to be 11.3%; in assay [14], 5.35%; in [15], 11.4%; in [16], 2.99%; in [17], 4.7%; in assay [18], 3.22%. In addition, the inhibition is 10.1% in assay [19] and -3.51% in [20].
For the molecule `c1ccc(COc2ccc(Nc3ncnc4ccc(-c5ccco5)cc34)cc2)cc1`, the inhibition in [1] is 1.25%; in assay [2] it was -0.69%; in assay [3], 0.29%; in assay [4], 0.16%; in assay [5], 0.64%; in assay [6], 0.39%. Further, the inhibition in [7] worked out at 2.41%; in assay [8], 0.54%; in [9], 0.07%; in [10] it was 1.64%; in assay [11] it was 1.49%; in assay [12] it was 0.09%. In addition, the inhibition is 0.37% in [13]; 2.97% in [14]; 1% in [15]; 1.38% in assay [16]; 2.45% in assay [17]; 2.41% in [18]. Moreover, the inhibition in assay [19] was 4.34%; in [20] it was 0.76%.
For `CC1=C(C(=O)Nc2cc(Cl)c3[nH]ncc3c2)C(c2ccc(C(F)(F)F)cc2)CC(=O)N1` (stereo not given), the inhibition in assay [1] is -3.39%; in [2] it was 3.18%; in assay [3] it was 3.01%; in assay [4], 4.1%; in assay [5], 2.88%; in assay [6] it was 1.43%. In addition, the inhibition in assay [7] was found to be 4.53%; in assay [8], 4.06%; in assay [9], 4.83%; in assay [10], 2.02%; in assay [11], 3.3%; in [12] it was 3.38%. The inhibition in assay [13] stood at 4.41%; in assay [14], 2.62%; in [15], 1.72%; in assay [16] it was 2.22%; in assay [17], 2.26%; in assay [18], 3.63%. Also, the values for the inhibition in assay [19] and in [20] were 3.51% and -4.79%, respectively.
Consider `Nc1nc(-c2ccc(F)cc2)c(-c2ccc3ncccc3n2)s1`, for which the inhibition was -1.32% in [1]; 6.26% in assay [2]; 16.1% in assay [3]; 6.76% in assay [4]; 24.2% in assay [5]; 2.61% in assay [6]. Moreover, the inhibition in [7] was determined as 20.2%; in assay [8], 6.38%; in assay [9] it was 25.9%; in assay [10] it was 5.1%; in [11] it was 6.49%; in assay [12], 9.13%. For the same molecule, the inhibition in assay [13] was found to be 26.9%; in assay [14], 9.42%; in assay [15] it was 27.8%; in assay [16] it was 3.27%; in [17], 5.68%; in [18] it was 6.71%. Also, the inhibition is 20.1% in [19] and -5.15% in assay [20].
On to `CCn1c(-c2nonc2N)nc2c(C#CC(C)(C)O)ncc(OC3CCNCC3)c21`, for which the inhibition in assay [1] is 76%; in assay [2], -0.7%; in assay [3] it was -0.01%; in assay [4] it was 2.05%; in assay [5], 2.1%; in assay [6], -0.57%. Also, the inhibition is 0.51% in assay [7]; 0.98% in [8]; 0.41% in assay [9]; 2.72% in [10]; 1.99% in [11]; -0.54% in assay [12]. Also, the inhibition in [13] came out at 0.66%; in assay [14] it was 4.72%; in assay [15], 3.17%; in assay [16], 1.83%; in [17] it was 4.92%; in assay [18] it was 2.02%. Also, the inhibition in assay [19] was 3.67%; in assay [20] it was -1.51%.
With `CCn1c(-c2nonc2N)nc2cnc(Oc3cccc(NC(=O)c4ccc(N(C)C)cc4)c3)cc21`, the inhibition in assay [1] was -2.65%; in [2] it was 0.6%; in assay [3], 9.02%; in assay [4] it was 0.27%; in assay [5], 1.9%; in assay [6] it was -1.02%. For the same molecule, the inhibition worked out at 4.81% in [7]; 2.14% in assay [8]; 1.78% in assay [9]; 1.38% in [10]; 1.03% in assay [11]; 2.77% in assay [12]. For the same molecule, the inhibition in assay [13] amounted to 6.27%; in assay [14], 1.77%; in [15], 3.99%; in [16], 0.57%; in [17] it was 1.96%; in [18], 2.48%. For the same molecule, the figures for the inhibition in assay [19] and in assay [20] were 2.42% and -3.9%, respectively.
`CCOc1ccc2c(-c3ccnc(Nc4cccc(C(F)(F)F)c4)n3)cnn2n1`: the inhibition was -3.51% in assay [1]; 2.13% in assay [2]; 4.02% in [3]; 2.46% in assay [4]; 4.74% in assay [5]; 0.25% in assay [6]. Besides, the inhibition in [7] was 1.69%; in assay [8] it was 2.99%; in assay [9] it was 3.05%; in assay [10], -0.14%; in assay [11], 2.2%; in assay [12], 2.21%. Also, the inhibition was determined as 3.23% in [13]; 3.73% in [14]; 7.89% in assay [15]; 2.18% in assay [16]; 3.1% in [17]; 2.04% in assay [18]. Besides, the inhibition in assay [19] is 8.28%; in [20], -3.01%.
In the case of `N#Cc1c(NC(=O)c2ccc(F)cc2)sc2c1CCCC2`, the inhibition in assay [1] was -6.51%; in assay [2], 0.33%; in [3], 1.93%; in [4], -0.63%; in assay [5], 0.11%; in assay [6], -1.3%. Moreover, the inhibition in [7] was 2.69%; in assay [8] it was 1.76%; in [9] it was 2.3%; in assay [10], 1.04%; in assay [11] it was -0.02%; in assay [12] it was 0.83%. The inhibition in assay [13] was 1.49%; in assay [14] it was 1.79%; in assay [15], 4.24%; in assay [16], -0.03%; in [17] it was 1.01%; in assay [18], 3.54%. The inhibition in assay [19] is 2.41%; in assay [20], -1.93%.
